Consider 10 compounds from PubChem BioAssay (NCI).

About 83,000 compounds went through this panel and 20% of them were active in at least one assay; those are over-represented in the sample as a whole.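 Each cell line was grown in a 96-well plate and treated with one concentration of compound for 48 hours. Values below 10 were considered active.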 A number with no mark means an inactive call. The source made the active and inactive calls.

In the experiment the test system is M14 melanoma. Nature of the experiment: NCI-60 one-dose screen, 48 h (100 = growth as untreated, 0 = no growth, -100 = all killed). To be noted: 10 µM.
For `CCOC(=O)c1cc(C(=O)c2ccc(Cl)cc2)n2ccc(-c3cc[n+](CC(=O)c4ccc(OC)cc4)cc3)cc12`, the growth was 56.8%.

As to `COc1cc(C2C(C#N)=C(N)Oc3cc(O)ccc32)cc(OC)c1OC` (stereo not given), the growth was -15.6% (active).

Turning to `CCc1ccc(C2=NN(c3ccc(S(C)(=O)=O)cc3)C(=O)CC2)cc1`, the growth was 5.99% (active).

Regarding `CN(C)CCCOc1ccccc1NC1=C(Cl)C(=O)C(Nc2ccccc2OCCCN(C)C)=C(Cl)C1=O`, the growth was -68.8% (active).

As to `CCOC(=O)c1cc(C(=O)c2cc(OC)c(OC)c(OC)c2)n2ccc(-c3cc[n+](CC(=O)c4cc(OC)c(OC)c(OC)c4)cc3)cc12`, the growth is 54.5%.

`Oc1ccc(/C=N/N=C2c3ccccc3-c3ccccc32)c(O)c1`: the growth was 74.4%.

Take `CN1CCN(CC(=O)Nc2cccc(-n3cc(-c4ccncc4)c(-c4ccc(Cl)c(O)c4)n3)c2)CC1`: the growth is 8.05% (active).

On to `Clc1ccc(C2=NN=C3C(Cc4ccccc4)=Nc4ccccc4N3C2)cc1`, for which the growth is 75.8%.

Consider `CCOC(=O)c1cc(C(=O)c2cc(OC)c(OC)c(OC)c2)n2ncc3ccccc3c12`, for which the growth is 50.2%.

Turning to `CC(C)(C)OC(=O)CN1CCc2c(sc3ncnc(N/N=C/c4cccc5ccccc45)c23)C1`, the growth is 42.7%.
